Holding throughout (assay): NCI-60 one-dose screen, 48 h (100 = growth as untreated, 0 = no growth, -100 = all killed)
In one test the test system is NCI-H23 lung. Conditions: 10 µM unless noted.
The test system of another test is NCI-H226 lung. The conditions noted are these: 10 µM unless noted.
The test system of the next test is NCI-H322M lung. The conditions noted are these: 10 µM unless noted.
The subject of a further test is HOP-62 NSCLC. The conditions noted are these: 10 µM unless noted.
The next test has as its system NCI-H522 lung. The conditions noted are these: 10 µM.
The next test relates to A549/ATCC NSCLC. The conditions noted are these: 10 µM unless noted.
The test system of a further test is 786-0 renal. Conditions: 10 µM unless noted.
For another test, the system named is COLO 205 colon. Conditions: 10 µM unless noted.
In the next test the test system is DU-145 prostate. Conditions: 10 µM unless noted.
The test system of the next test is K-562 leukemia. Conditions: 10 µM unless noted.
A further test concerns MALME-3M melanoma. The conditions noted are these: 10 µM unless noted.
The subject of a further test is MDA-MB-231 breast. Conditions: 10 µM unless noted.
The subject of the next test is RXF 393 renal. The conditions noted are these: 10 µM unless noted.
In the next test the test system is SF-268 CNS. Conditions: 10 µM unless noted.
The test system of the next test is SF-295 CNS. The conditions noted are these: 10 µM unless noted.
For the next test, the system named is UACC-257 melanoma. The conditions noted are these: 10 µM unless noted.
The next test has as its system M14 melanoma. The conditions noted are these: 10 µM unless noted.
Another test has as its system NCI-H460 lung. Conditions: 10 µM unless noted.
For a further test, the system named is HOP-92 NSCLC. The conditions noted are these: 10 µM.
The subject of another test is SF-539 CNS. The conditions noted are these: 10 µM unless noted.

Compounds without any hit were thinned out: in the full panel of roughly 83,000, 20% have a hit.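 A percent growth of 40 corresponds to 60% growth inhibition; 0 means no net growth; -100 means all cells died. Active threshold: below 10.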 A number with no mark means an inactive call. Activity calls are given as the source filed them.

Consider `CCOC(=O)CNS(=O)(=O)CC(=O)c1ccccc1`, for which the growth in the test with NCI-H23 lung was 101%; with NCI-H226 lung, 101%; in the test on NCI-H322M lung it was 87.9%; in the test on HOP-62 NSCLC, 83.8%; with NCI-H522 lung it was 89.8%; in the test with A549/ATCC NSCLC, 116%. The growth in the test on 786-0 renal is 97.5%; with COLO 205 colon, 130%; in the test on DU-145 prostate it was 117%; in the test with K-562 leukemia, 86.8%; in the test with MALME-3M melanoma, 83%; in the test on MDA-MB-231 breast, 97.3%. For the same compound, the growth with RXF 393 renal was 117%; in the test on SF-268 CNS, 124%; in the test on SF-295 CNS it was 118%; in the test on UACC-257 melanoma, 132%; with M14 melanoma, 93.4%.
Take `CC(=O)Nc1nc(C)c(C(=O)NN)s1`: the growth in the test on NCI-H23 lung was 103%; with NCI-H226 lung it was 92.1%; with NCI-H322M lung it was 96%; with NCI-H460 lung, 115%; with HOP-92 NSCLC it was 3.84% (active); in the test on NCI-H522 lung, 97.5%. The growth was 101% in the test on A549/ATCC NSCLC; 93% in the test with 786-0 renal; 108% in the test with COLO 205 colon; 105% in the test on DU-145 prostate; 67.3% in the test on K-562 leukemia; 120% in the test with MALME-3M melanoma. For the same compound, the growth in the test with MDA-MB-231 breast was 99%; in the test on RXF 393 renal, 104%; in the test with SF-268 CNS it was 95.2%; with SF-295 CNS, 133%; in the test with SF-539 CNS it was 91.3%; with UACC-257 melanoma, 108%. For the same compound, the growth in the test with M14 melanoma was 113%.
As for `CC(C)OC(=O)c1ccc2n1CCCc1cnc(Nc3ccccc3)nc1-2`, the growth in the test on NCI-H23 lung was 67%; in the test with NCI-H226 lung it was 84.4%; in the test with NCI-H322M lung, 116%; in the test on NCI-H460 lung it was 86.6%; in the test on HOP-92 NSCLC it was 75.6%; in the test with NCI-H522 lung, 63.3%. Besides, the growth is 74.4% in the test on A549/ATCC NSCLC; 83.3% with 786-0 renal; 86% in the test with COLO 205 colon; 87.2% in the test with DU-145 prostate; 43.6% in the test with K-562 leukemia; 55.4% with MALME-3M melanoma. Besides, the growth with MDA-MB-231 breast was 78%; in the test on RXF 393 renal, 91.2%; in the test on SF-268 CNS it was 94.4%; in the test with SF-295 CNS it was 76.1%; in the test on SF-539 CNS, 86.1%; with UACC-257 melanoma it was 82.8%. The growth with M14 melanoma was 89.6%.
`COc1ccc(C2C3(C#N)C(N)=NC(=C(C#N)C#N)C23C#N)cc1OC` (stereo unspecified): the growth with NCI-H23 lung is 104%; with NCI-H226 lung it was 109%; in the test with NCI-H322M lung, 111%; in the test with NCI-H460 lung it was 119%; with HOP-92 NSCLC, 76.8%; with NCI-H522 lung it was 107%. Also, the growth in the test with A549/ATCC NSCLC was 107%; in the test with 786-0 renal, 99.5%; in the test with COLO 205 colon it was 123%; in the test with DU-145 prostate it was 102%; in the test on K-562 leukemia it was 97.1%; in the test with MALME-3M melanoma it was 112%. Also, the growth in the test on MDA-MB-231 breast was 93.2%; with RXF 393 renal it was 96.8%; in the test on SF-268 CNS it was 121%; with SF-295 CNS it was 108%; with SF-539 CNS, 94.2%; with UACC-257 melanoma, 102%.
On to `CCCOC(=O)c1c(C)n(C)c2scc[n+]12`, for which the growth in the test with NCI-H23 lung is 29%; with NCI-H226 lung, 87.2%; in the test with NCI-H322M lung, 51.2%; in the test with NCI-H460 lung, 110%; in the test with HOP-92 NSCLC, 30.1%; in the test on NCI-H522 lung, 79.2%. The growth with A549/ATCC NSCLC was 62.9%; in the test with 786-0 renal, 62.9%; with COLO 205 colon, 84.9%; in the test with DU-145 prostate it was 77.8%; in the test with K-562 leukemia, 65%; in the test with MALME-3M melanoma it was 92.5%. For the same compound, the growth with MDA-MB-231 breast was 80.1%; with RXF 393 renal, 67.8%; in the test on SF-268 CNS, 89.3%; with SF-295 CNS, 54.1%; in the test with SF-539 CNS, 81.1%; in the test with UACC-257 melanoma, 78.8%.
`COc1cc(NC(C)CCCN)c2nccc(C)c2c1OC` (stereo unspecified): the growth in the test on NCI-H23 lung was 51.8%; in the test with NCI-H226 lung, 97.2%; in the test with NCI-H322M lung, 103%; in the test on NCI-H460 lung it was 109%; in the test with HOP-92 NSCLC, 47.9%; in the test with NCI-H522 lung, 31.6%. Further, the growth in the test with A549/ATCC NSCLC was 144%; with 786-0 renal, 98.8%; in the test on COLO 205 colon it was 50.6%; in the test with DU-145 prostate it was 71.3%; with K-562 leukemia it was 65%; with MALME-3M melanoma, 104%. In addition, the growth was 59.5% in the test with MDA-MB-231 breast; 164% with RXF 393 renal; 126% with SF-268 CNS; 115% in the test with SF-295 CNS; 41.3% in the test with SF-539 CNS; 112% in the test with UACC-257 melanoma.
Regarding `COc1ccc(-c2nc(Nc3nc4ccccc4[nH]3)nc(N)c2C#N)cc1`, the growth in the test with NCI-H23 lung was 100%; in the test with NCI-H226 lung, 85.4%; in the test with NCI-H322M lung, 111%; in the test on NCI-H460 lung, 109%; in the test with HOP-92 NSCLC, 88.6%; in the test on NCI-H522 lung, 92.5%. Besides, the growth with A549/ATCC NSCLC was 106%; in the test on 786-0 renal it was 102%; with COLO 205 colon it was 81.4%; with DU-145 prostate, 108%; in the test with K-562 leukemia it was 97.2%; in the test with MALME-3M melanoma it was 106%. For the same compound, the growth with MDA-MB-231 breast is 91.9%; in the test on RXF 393 renal it was 134%; with SF-268 CNS, 99%; in the test on SF-295 CNS, 114%; in the test on SF-539 CNS it was 97.2%; in the test with UACC-257 melanoma, 108%. In addition, in the test on M14 melanoma, the growth was 99.5%.
As for `COc1cc(N)c2nccc(C)c2c1OC`, the growth was 115% with NCI-H23 lung; 101% in the test on NCI-H226 lung; 106% in the test on NCI-H322M lung; 112% with NCI-H460 lung; 81.7% with HOP-92 NSCLC; 133% with NCI-H522 lung. Further, the growth in the test with A549/ATCC NSCLC was 117%; in the test on 786-0 renal, 103%; with COLO 205 colon, 116%; in the test with DU-145 prostate it was 100%; with K-562 leukemia, 92.1%; with MALME-3M melanoma it was 95.8%. Moreover, the growth in the test with MDA-MB-231 breast was 91.2%; in the test on RXF 393 renal, -4.59% (active); in the test on SF-268 CNS it was 114%; in the test on SF-295 CNS it was 116%; in the test with SF-539 CNS, 82%; with UACC-257 melanoma, 92.5%.

The values are drawn from PubChem BioAssay (NCI).
